This is a sample that favours compounds with a hit; in the whole collection about 1.6% have one here.
Redox H2O2 prof: compounds producing H2O2 with reducing agent – biochemical, NIH compound library profiling, artefact control for MLSCN library redox annotation, primary screen; DTT-dependent redox cycling H2O2, phenol red/HRP absorbance; 100% = 100 µM peroxide control, 0% = buffer; activation, % at 10 µM; actives 0.03% (n = 200,000);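 active = activation of at least 50% relative to the plate's high and low controls in the primary single-dose screen; inactive = activation below 50%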;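 also: compound incubated with DTT at 0.8 mM final as the reducing agent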
S1P4 antag: human S1P4 receptor antagonism; O95977; S1P4-expressing cells, antagonist mode, reporter read-out; inhibition, % at 4.98 µM; actives 0.26% (n = 220,000); in the data active = inhibition above about 29%;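 also: 0% = wells stimulated with agonist and 100% = vehicle wells without agonist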
p97 inhibitor: human p97 ATPase inhibition; P55072; recombinant p97 ATPase, Kinase-Glo ATP luminescence, 3 h; inhibition, % at 8 µM; actives 0.42% (n = 220,000); AID 1481; in the data active = inhibition above about 15%;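 also: 0% = DMSO vehicle and 100% = wells lacking enzyme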
S1P4 agonist: activates the human S1P4 receptor; S1P4-expressing cell line, agonist reporter assay; activation, % at 4.98 µM; actives 0.35% (n = 220,000); in the data active = activation above about 11%;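 also: 0% = DMSO vehicle and 100% = reference agonist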
Arbovirus inh: blocks arbovirus infection; arbovirus infection cell-based antiviral screen; inhibition, % at 10 µM; actives 0.37% (n = 200,000); in the data active = inhibition above about 30%
S1P3 antagonist: antagonists of human S1P3 receptor | Q99500 | CHO S1P3 NFAT-BLA reporter, FRET fluorescence, antagonist mode | inhibition, % at 4.98 µM | actives 0.27% (n = 170,000) | AID 485;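 active = inhibition above the plate cutoff, the mean inhibition of test wells on that plate plus 3 SD, cut at about 28% in these data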;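 also: cells challenged with S1P at its EC80 of 0.8 µM; blue over green emission ratio from cleaved BLA substrate after 4 h stimulation; 0% = S1P-stimulated wells and 100% = unstimulated DMSO-only wells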
S1P4 antag cf: human S1P4 antagonism, confirmation | shares compounds with S1P4 antag | S1P4-expressing cell line, antagonist mode, reporter read-out | inhibition, % at 4.98 µM | actives 71% (n = 520); in the data active = inhibition above about 30%
S1P1 antag: blocks human S1P1, counter-screen for S1P4 antagonists; shares compounds with S1P4 antag; cell-based S1P1 antagonist counterscreen, inhibition; inhibition, % at 4.98 µM; actives 37% (n = 520); AID 1564; in the data active = inhibition above about 40%;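 also: receptor stimulated with S1P near its EC80; 0% = agonist stimulated wells and 100% = vehicle only wells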
Target sequence (P21453 whole entry, looked up): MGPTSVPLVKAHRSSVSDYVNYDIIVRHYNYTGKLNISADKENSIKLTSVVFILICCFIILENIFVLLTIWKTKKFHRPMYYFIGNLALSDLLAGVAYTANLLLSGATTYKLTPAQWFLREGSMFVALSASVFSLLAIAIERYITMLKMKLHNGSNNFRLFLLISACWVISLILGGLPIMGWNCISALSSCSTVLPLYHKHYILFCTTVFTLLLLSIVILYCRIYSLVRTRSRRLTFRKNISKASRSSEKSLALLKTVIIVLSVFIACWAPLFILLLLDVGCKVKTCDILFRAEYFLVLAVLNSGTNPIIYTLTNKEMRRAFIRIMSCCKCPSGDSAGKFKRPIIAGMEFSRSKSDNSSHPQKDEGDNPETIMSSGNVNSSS
Starred values were filed as active, the others as inactive; . = not tested or not shown.

SMILES	Redox H2O2 prof	S1P4 antag	p97 inhibitor	S1P4 agonist	Arbovirus inh	S1P3 antagonist	S1P4 antag cf	S1P1 antag
O=C(Nc1ccc(Br)cc1)c1ccc(N2C(=O)C3CC=C(Cl)CC3C2=O)cc1 (stereo unspecified)	0	-16	3	2	-16	.	.	.
Clc1ccccc1/C=N/NC1=Nc2cccc3cccc1c23	2	-8	6	0	-33	23	.	.
Cn1cnc([N+](=O)[O-])c1S(=O)(=O)c1cccc(Cl)c1	0	48*	-1	4	-27	-11	47*	63*
O=C(CCCn1cnc([N+](=O)[O-])n1)Nc1cccc2ccccc12	0	112*	7	0	12	-11	0	17
CCCN(CCC)CC(O)Cn1cc(/C=C/C(=O)c2cccs2)c2ccccc21 (stereo unspecified)	3	34*	0	2	-29	8	59*	74*
CN(C)/N=C/C=C1\CC/C(=C\c2ccc(Br)cc2)C1=O	0	30*	-3	-1	2	.	11	13
Cn1c(-c2c(N)n(CCCc3ccccc3)c3nc4ccccc4nc23)nc2ccccc21	2	37*	3	1	-28	.	83*	106*
COc1ccc(C(=O)C(CN2CCOCC2)c2ccccc2)cc1F (stereo unspecified)	-1	33*	2	-5	-42	2	46*	7
CC(C)CNC(=O)c1ccccc1NC(=O)CCSc1ccccc1	0	-5	-1	-1	1	-2	.	.
O=S(=O)(Nc1cccc2ncccc12)c1cccs1	0	54*	6	-1	-22	4	106*	91*
COc1ccc(NC(=O)c2cc3c(=O)n4ccccc4nc3n2C)cc1OC	0	-8	3	1	4	6	.	.
O=S(=O)(C/C(=C/CO)S(=O)(=O)c1ccccc1)c1ccccc1	1	40*	7	-1	-44	14	87*	20
COC(=O)C1=C(N)Oc2cc(C)n(CC3CCCO3)c(=O)c2C1c1ccccc1OC (stereo unspecified)	1	13	0	-1	3	-8	.	.
COc1ccccc1-c1cc(C(F)(F)F)nc(S(C)(=O)=O)n1	0	68*	-7	-2	-46	.	86*	6
O=C(NNC(=S)NC1CCCCC1)c1ccccc1O	0	-12	3	1	5	-4	.	.
COCCNc1ncnc2c1cnn2-c1ccc(Cl)cc1	-1	33*	-4	0	0	.	8	20
Cc1ccc(C2=NN(CCC(=O)NCc3ccc4c(c3)OCO4)C(=O)CC2)cc1	-1	-6	2	-1	-9	-9	.	.
Cc1ccc(C(=O)c2coc3ccc(O)c(CN4CCN(C)CC4)c23)cc1	1	3	-2	1	-1	14	.	.
Cc1ccc(C(=O)NC(=C(Cl)Cl)S(=O)(=O)c2ccc(C)cc2)cc1	0	-15	11	1	-14	-9	.	.
Cc1ccc(-n2ncc(Br)c(Br)c2=O)cc1	-1	103*	0	2	-22	1	117*	37
CC1=CC(=O)C=C(C)C1=NOS(=O)(=O)c1ccccc1	-1	33*	-2	1	-31	.	98*	19
O=C(NC(Cc1c[nH]c2ccccc12)C(=O)O)c1ccco1 (stereo unspecified)	0	-16	0	-2	4	.	.	.
O=[N+]([O-])c1cnc(Sc2ccncn2)s1	.	35*	-1	1	.	11	116*	112*
O=C(Nc1cccc([N+](=O)[O-])c1)c1ccc(N2CCCC2=O)cc1	0	-4	0	3	2	7	.	.
Cc1cc(C)n(-c2cc(N3CCN(S(=O)(=O)c4ccc(Cl)cc4)CC3)ccc2[N+](=O)[O-])n1	0	60*	0	-1	-2	-3	14	26
SMILES	Redox H2O2 prof	S1P4 antag	p97 inhibitor	S1P4 agonist	Arbovirus inh	S1P3 antagonist	S1P4 antag cf	S1P1 antag
O=C(c1ccccc1SCc1ccccc1)N1CCOCC1	12	-1	3	0	3	-12	.	.
OC1(c2ccc(Br)cc2)CN(c2ccccc2)C2=[N+]1CCS2 (stereo unspecified)	0	30*	2	0	-1	-5	8	2
COCC(=O)N(Cc1nc2ccccc2c(=O)[nH]1)Cc1cccs1	2	-3	5	-1	9	-18	.	.
Cc1cc(C)nc(S/C=C/C(=O)c2ccccc2F)n1	.	43*	-10	-1	.	-2	78*	-1
CCCOc1ccc(/C(O)=C2/C(=O)C(=O)N(CCCn3ccnc3)C2c2ccc(C)o2)cc1 (stereo unspecified)	.	7	0	3	.	-4	.	.
O=C1/C(=C/Nc2ccc3c(c2)OCO3)CCc2ccccc21	-1	31*	-8	0	-30	47	21	74*
COC(=O)c1ccc(CNC(=O)c2ccc(COc3ccccc3)cc2)cc1	1	-3	0	1	8	6	.	.
O=C(Nc1ccc(S(=O)(=O)N2CCN(Cc3ccccc3)CC2)cc1)c1cnccn1	2	-8	0	1	4	24	.	.
O=C(Nc1ccccc1)c1nnsc1S(=O)c1ccc(Cl)cc1 (stereo unspecified)	2	49*	6	-3	-32	.	111*	6
CCOC(=O)COc1ccc(/C=C/[N+](=O)[O-])c(OCC(=O)OCC)c1	-5	30*	1	-4	-22	.	116*	83*
COc1ccc(OC)c(-c2csc(N3CCC(c4ccccc4)CC3)n2)c1	-1	1	7	0	2	-10	.	.
CNC(=O)c1nnsc1S(=O)(=O)c1ccc(Cl)cc1	1	61*	11	-3	-37	-4	103*	76*
O=c1c(Br)c(Br)cnn1-c1ccccc1	0	112*	6	-3	-33	6	121*	48*
CCN(CC)S(=O)(=O)c1ccc2c(c1)c(=O)c(C(=O)NCc1ccco1)cn2C	-2	3	2	1	-1	1	.	.
CN1/C(=C/C(=O)c2nc(S(C)(=O)=O)ncc2Cl)C(C)(C)c2ccccc21	0	65*	2	-7	-41	-6	111*	-2
CCCCCCn1nc(C(=O)Nc2nc3c(s2)CCCC3)c2ccccc2c1=O	0	-5	-12	1	2	15	.	.
COCCNC(=O)C(c1cccnc1)N(Cc1ccccc1)C(=O)Cn1nnc2ccccc21 (stereo unspecified)	-1	-11	-2	-2	6	-18	.	.
